According to PubChem BioAssay AID1159580 (chemical genetic matrix, 2015):
Screen size: about 5,500 compounds; about 2,000 (36%) were called active. Not shown: some 18% with an inconclusive outcome. No stated cut-off is given here; in the data, active means normalized growth mostly below about 0.91 (no sharp cut-off); inconclusive means no clear call, values can overlap the other calls; inactive means mostly above about 0.92. The list shows a part of the results.

Assay: chemical genetic growth profiling, strain panel (AID 1159580);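 further: tested at 20 µM; growth read once vehicle control cultures reached saturation at 30 °C; 1 = growth at the plate median or of vehicle wells; lower values mean less growth of the strain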
Conditions: growth OD

Measured: normalized growth

C[C@@H]1CC(Cl)CC[C@H]1C(=O)OC(C)(C)C (some centres not stated)
inactive: S. cerevisiae deletion strains, locus YJR075W, strain HOC1, active compounds read low 0.964 | S. cerevisiae deletion strains, locus YKL009W, strain mrt4, active compounds read low 1 | S. cerevisiae deletion strains, locus YKL068W, active compounds read low 0.98 | S. cerevisiae deletion strains, locus YKL085W, strain MDH1 (second series), active compounds read low 0.977 | S. cerevisiae deletion strains, locus YKL085W, strain MDH1, active compounds read low 0.977 | S. cerevisiae deletion strains, locus YKL160W, strain elf1, active compounds read low 1.02 | S. cerevisiae deletion strains, locus YKL190W, strain CNB1, active compounds read low 0.981 | S. cerevisiae deletion strains, locus YKR001C, strain vps1, active compounds read low 1.01 | S. cerevisiae deletion strains, locus YKR026C, strain gcn3, active compounds read low 0.985 | S. cerevisiae deletion strains, locus YKR091W, strain srl3, active compounds read low 0.982 | S. cerevisiae deletion strains, locus YLL001W, strain dnm1, active compounds read low 0.979 | S. cerevisiae deletion strains, locus YLL026W, active compounds read low 0.983 | S. cerevisiae deletion strains, locus YLL041C, strain sdh2, active compounds read low 0.982 | S. cerevisiae deletion strains, locus YLR027C, strain aat2, active compounds read low 0.982 | S. cerevisiae deletion strains, locus YLR039C, strain RIC1, active compounds read low 1 | S. cerevisiae deletion strains, locus YLR058C, strain SHM2, active compounds read low 0.991 | S. cerevisiae deletion strains, locus YLR102C, strain apc9, active compounds read low 0.991 | S. cerevisiae deletion strains, locus YLR113W, strain HOG1, active compounds read low 0.999 | S. cerevisiae deletion strains, locus YLR221C, strain rsa3, active compounds read low 1.01 | S. cerevisiae deletion strains, locus YLR258W, strain gsy2, active compounds read low 0.97 | S. cerevisiae deletion strains, locus YLR262C, strain YPT6 (second series), active compounds read low 0.965 | S. cerevisiae deletion strains, locus YLR262C, strain YPT6, active compounds read low 0.957 | S. cerevisiae deletion strains, locus YLR268W, strain sec22, active compounds read low 0.976 | S. cerevisiae deletion strains, locus YLR320W, strain mms22, active compounds read low 0.954 | S. cerevisiae deletion strains, locus YLR330W, strain CHS5, active compounds read low 0.99 | S. cerevisiae deletion strains, locus YLR342W, strain FKS1 (second series), active compounds read low 1.05 | S. cerevisiae deletion strains, locus YLR342W, strain FKS1, active compounds read low 0.98 | S. cerevisiae deletion strains, locus YLR357W, strain rsc2, active compounds read low 0.985 | S. cerevisiae deletion strains, locus YLR370C, strain arc18, active compounds read low 0.991 | S. cerevisiae deletion strains, locus YLR371W, strain rom2, active compounds read low 1 | S. cerevisiae deletion strains, locus YLR384C, strain iki3, active compounds read low 0.982 | S. cerevisiae deletion strains, locus YLR418C, strain cdc73, active compounds read low 0.972 | S. cerevisiae deletion strains, locus YML016C, strain PPZ1, active compounds read low 0.992 | S. cerevisiae deletion strains, locus YML032C, strain rad52, active compounds read low 0.967 | S. cerevisiae deletion strains, locus YML120C, strain ndi1, active compounds read low 1 | S. cerevisiae deletion strains, locus YML124C, strain tub3, active compounds read low 0.983 | S. cerevisiae deletion strains, locus YMR058W, strain fet3, active compounds read low 0.976 | S. cerevisiae deletion strains, locus YMR078C, strain ctf18, active compounds read low 0.985 | S. cerevisiae deletion strains, locus YMR125W, strain sto1, active compounds read low 0.962 | S. cerevisiae deletion strains, locus YMR129W, active compounds read low 0.961 | S. cerevisiae deletion strains, locus YMR205C, strain PFK2, active compounds read low 0.928 | S. cerevisiae deletion strains, locus YMR223W, strain ubp8, active compounds read low 1.04 | S. cerevisiae deletion strains, locus YMR231W, strain pep5, active compounds read low 0.995 | S. cerevisiae deletion strains, locus YMR263W, strain SAP30, active compounds read low 0.976 | S. cerevisiae deletion strains, locus YMR307W, strain GAS1, active compounds read low 1 | S. cerevisiae deletion strains, locus YNL067W, strain RPL9B, active compounds read low 0.959 | S. cerevisiae deletion strains, locus YNL071W, strain lat1, active compounds read low 0.985 | S. cerevisiae deletion strains, locus YNL128W, strain TEP1, active compounds read low 0.971 | S. cerevisiae deletion strains, locus YNL153C, strain GIM3, active compounds read low 0.986 | S. cerevisiae deletion strains, locus YNL183C, strain NPR1, active compounds read low 0.948 | S. cerevisiae deletion strains, locus YNL209W, strain ssb2, active compounds read low 0.989 | S. cerevisiae deletion strains, locus YNL233W, strain BNI4, active compounds read low 0.997 | S. cerevisiae deletion strains, locus YNL248C, strain rpa49, active compounds read low 1.01 | S. cerevisiae deletion strains, locus YNL250W, strain rad50, active compounds read low 0.987 | S. cerevisiae deletion strains, locus YNL271C, strain bni1, active compounds read low 0.976 | S. cerevisiae deletion strains, locus YNL298W, strain CLA4, active compounds read low 0.979 | S. cerevisiae deletion strains, locus YNL307C, strain MCK1, active compounds read low 0.995 | S. cerevisiae deletion strains, locus YNL322C, strain KRE1 (second series), active compounds read low 0.996 | S. cerevisiae deletion strains, locus YNL322C, strain KRE1, active compounds read low 0.956 | S. cerevisiae deletion strains, locus YNR049C, strain mso1, active compounds read low 0.971 | S. cerevisiae deletion strains, locus YNR052C, strain pop2, active compounds read low 0.989 | S. cerevisiae deletion strains, locus YOL006C, strain TOP1, active compounds read low 0.991 | S. cerevisiae deletion strains, locus YOL012C, strain htz1 0.765 | S. cerevisiae deletion strains, locus YOL147C, strain pex11, active compounds read low 0.992 | S. cerevisiae deletion strains, locus YOR001W, strain rrp6, active compounds read low 1 | S. cerevisiae deletion strains, locus YOR061W, strain CKA2, active compounds read low 0.993 | S. cerevisiae deletion strains, locus YOR069W, strain VPS5, active compounds read low 0.989 | S. cerevisiae deletion strains, locus YOR070C, strain gyp1, active compounds read low 0.991 | S. cerevisiae deletion strains, locus YOR080W, strain dia2, active compounds read low 0.98 | S. cerevisiae deletion strains, locus YOR083W, strain WHI5, active compounds read low 1.04 | S. cerevisiae deletion strains, locus YOR106W, strain vam3, active compounds read low 1 | S. cerevisiae deletion strains, locus YOR136W, strain idh2, active compounds read low 0.996 | S. cerevisiae deletion strains, locus YOR144C, strain elg1, active compounds read low 0.991 | S. cerevisiae deletion strains, locus YOR184W, strain ser1, active compounds read low 0.935 | S. cerevisiae deletion strains, locus YOR231W, strain MKK1, active compounds read low 1.01 | S. cerevisiae deletion strains, locus YOR265W, strain rbl2, active compounds read low 0.986 | S. cerevisiae deletion strains, locus YOR270C, strain vph1, active compounds read low 0.928 | S. cerevisiae deletion strains, locus YOR290C, strain snf2, active compounds read low 0.92 | S. cerevisiae deletion strains, locus YOR316C, strain cot1, active compounds read low 0.969 | S. cerevisiae deletion strains, locus YPL051W, strain arl3, active compounds read low 1 | S. cerevisiae deletion strains, locus YPL055C, strain LGE1, active compounds read low 0.864 | S. cerevisiae deletion strains, locus YPL078C, strain atp4, active compounds read low 1 | S. cerevisiae deletion strains, locus YPL106C, strain sse1, active compounds read low 0.962 | S. cerevisiae deletion strains, locus YPL240C, strain hsp82, active compounds read low 0.982 | S. cerevisiae deletion strains, locus YPL241C, strain CIN2, active compounds read low 0.997 | S. cerevisiae deletion strains, locus YPL256C, strain CLN2, active compounds read low 1.01 | S. cerevisiae deletion strains, locus YPR119W, strain clb2, active compounds read low 0.977 | S. cerevisiae deletion strains, locus YPR141C, strain kar3, active compounds read low 0.979 | S. cerevisiae deletion strains, locus YPR163C, strain tif3, active compounds read low 0.992 | S. cerevisiae deletion strains, locus YPR167C, strain met16, active compounds read low 0.977 | S. cerevisiae deletion strains, strain wtn01, active compounds read low 0.977 | S. cerevisiae strains, strain wild type, active compounds read low 0.984
